# PubChem BioAssay (NCATS)
# Inconclusive results are not listed. A call without a number means that no potency is given here. Activity calls are given as the source filed them. The call rests on the fitted dose curve; in most records, active means well fitted inhibition curve with a large enough effect; inconclusive means small, poorly fitted or top-dose-only effect; inactive means flat fitted curve, though single readings scatter.
# Target: Aldehyde dehydrogenase, mitochondrial (Homo sapiens) (UniProt P05091)
# Test: qHTS for Inhibitors of the Aldehyde Dehydrogenase Family (ALDH2) Primary screen (AID 2061308); further: nearly all actives have a fitted effect of over 55% in size
# Details: ALDH2 enzyme inhibition qHTS, 1536-well; series mostly up to 56 µM
row,Structure (SMILES),Potency
1,COc1cc(/C=C/C(=O)O[C@H]2[C@H](O)[C@@H](CO)O[C@@]2(CO)O[C@H]2O[C@H](CO)[C@@H](O)[C@H](O)[C@H]2O)cc(OC)c1O,inactive
2,CC1CCC2C(C(=O)O)=CC3(O)CC(C)(C)CC123 (stereo not given),inactive
3,CNS(=O)(=O)c1ccccc1Nc1nc(Nc2ccc(N3CCN(C)CC3)cc2OC)ncc1Br,inactive
4,COc1cc2c(cc1O)C1(Cc3ccc4c(c3C1=O)OCO4)N(C)CC2 (stereo not given),inactive
5,COc1cc([C@@H]2Oc3c(OC)cc(CCCO)cc3[C@@H]2CO[C@@H]2O[C@H](CO)[C@@H](O)[C@H](O)[C@H]2O)ccc1O,inactive
6,C/C=C1/[C@H](O[C@@H]2O[C@H](CO)[C@@H](O)[C@H](O)[C@H]2O)OC=C(C(=O)OC)[C@H]1CC(=O)OCCc1ccc(OC(=O)C[C@@H]2C(C(=O)OC)=CO[C@@H](O[C@@H]3O[C@H](CO)[C@@H](O)[C@H](O)[C@H]3O)/C2=C/C)cc1,inactive
7,COC(=O)C1=CO[C@@H](O[C@@H]2O[C@H](CO)[C@@H](O)[C@H](O)[C@H]2O)[C@@H]2[C@@H](C)[C@@H](O)C[C@H]12,inactive
8,CC1(C)CC[C@]2(CO[C@@H]3O[C@H](CO)[C@@H](O)[C@H](O)[C@H]3O)[C@@H](O)C[C@]3(C)C(=CCC4[C@@]5(C)CC[C@H](O[C@@H]6O[C@H](CO[C@@H]7O[C@H](CO[C@@H]8OC[C@@H](O)[C@H](O)[C@H]8O)[C@@H](O)[C@H](O)[C@H]7O)[C@@H](O)[C@H](O)[C@H]6O)C(C)(C)C5CC[C@]43C)[C@@H]2C1 (stereo not given in full),inactive
9,CC(C/C=C/C(C)(C)O)C1CCC(C)(O)C(O)C1 (stereo not given),inactive
10,C[C@@H]1O[C@@H](O[C@H]2[C@H](O[C@H]3[C@H](O[C@H]4CC[C@@]5(C)C(CC[C@]6(C)C5CC=C5[C@@H]7CC(C)(C(=O)O)C[C@@H](O)[C@]7(C)CC[C@]56C)[C@@]4(C)CO)O[C@H](C(=O)O)[C@@H](O)[C@@H]3O)O[C@H](CO)[C@H](O)[C@@H]2O)[C@H](O)[C@H](O)[C@H]1O (stereo not given in full),inactive
11,COc1cc(C2Oc3c(OC)cc(/C=C/C(=O)OC4CC(O)(C(=O)O)CC(O)C4O)cc3C2CO)ccc1O (stereo not given),inactive
12,CC(=O)N[C@H]1[C@H](O[C@H]2CC[C@@]3(C)C(CC[C@]4(C)C3CC=C3C5CC(C)(C)CC[C@]5(C(=O)O)[C@H](O[C@@H]5O[C@H](CO)[C@@H](O)[C@H](O)[C@H]5O)C[C@]34C)C2(C)C)O[C@H](CO[C@@H]2OC[C@H](O)[C@H](O)[C@H]2O[C@@H]2OC[C@@H](O)[C@H](O)[C@H]2O)[C@@H](O)[C@@H]1O (stereo not given in full),inactive
13,C=C1CC[C@@H]2[C@](C)(CO[C@@H]3O[C@H](CO)[C@@H](O)[C@H](O)[C@H]3O)CCC[C@@]2(C)[C@@H]1CCC1=CCOC1=O,inactive
14,OC[C@H]1O[C@@H](OC/C=C/c2ccc(O)cc2)[C@H](O)[C@@H](O)[C@@H]1O,inactive
15,COC(=O)C1=CO[C@@H](O[C@@H]2O[C@H](CO[C@@H]3O[C@H](COC(=O)/C=C/c4ccc(O)cc4)[C@@H](O)[C@H](O)[C@H]3O)[C@@H](O)[C@H](O)[C@H]2O)[C@@H]2C(CO)=CC[C@H]12,inactive
16,COc1cc2c(cc1O)C1(Cc3ccc4c(c3C1O)OCO4)[N+](C)([O-])CC2 (stereo not given),inactive
17,CC[C@@H](Nc1c(Nc2cccc(C(=O)N(C)C)c2O)c(=O)c1=O)c1ccc(C)o1,inactive
18,O=C(c1ccc(C#Cc2cccc(F)c2)cn1)N1CC2CC2C1 (stereo not given),inactive
19,C#CCCCn1cc(-c2cccc3c2N[C@@H](C)CC(=O)N3)cn1,inactive
20,N#Cc1cc(F)cc(-c2nc(-c3ccccn3)no2)c1,inactive

row,Structure (SMILES),Potency
1,COc1cc(C(=O)O)ccc1OC1OC(CO)C(O)C(O)C1O (stereo not given),inactive
2,O=C(O)/C=C/c1cc2c(cc1O[C@@H]1O[C@H](CO)[C@@H](O)[C@H](O)[C@H]1O)OCO2,inactive
3,CC(CCc1ccc(O)cc1)O[C@@H]1O[C@H](CO[C@@H]2OC(CO)[C@H](O)[C@H]2O)[C@@H](O)[C@H](O)[C@H]1O (stereo not given in full),inactive
4,CC(C)n1nc(C#Cc2ccccc2)c2c(N)ncnc21,inactive
5,C=C1CCC2(C(=O)OC3OC(CO)C(O)C(O)C3O)CCC3(C)C(=CCC4C5(C)CCC(OC6OC(CO)C(OC7OC(C)C(O)C(O)C7O)C(OC7OCC(O)C(O)C7O)C6O)C(C)(C)C5CCC43C)C2C1 (stereo not given),inactive
6,COc1cc(/C=C/C(=O)OC(C)(C)C(OC2OC(CO)C(O)C(O)C2O)C(=O)OCc2ccc(OC3OC(CO)C(O)C(O)C3O)cc2)ccc1O (stereo not given),inactive
7,COc1ccc(/C=C/C(=O)N2CCCC2)cc1,inactive
8,COc1cc(C(CO)C(OC2OC(CO)C(O)C(O)C2O)c2ccc(O)c(OC)c2)ccc1O (stereo not given),inactive
9,C/C=C/C1=CC2=C(CO1)C(=O)[C@](C)(O)[C@H](OC(=O)c1c(O)cc(OC)c(O)c1C)C2,inactive
10,COc1ccc(-c2ccc3c(N4CCOCC4C)nc(N4CCOCC4C)nc3n2)cc1CO (stereo not given),inactive
11,CC1=CC2C(CC1OC1OC(CO)C(O)C(O)C1O)C(C)CC(=O)C2C(C)C (stereo not given),inactive
12,CC(C)CC1NC(=O)C2CC3(O)c4ccccc4NC3N2C1=O (stereo not given),inactive
13,CC(=O)N1CCc2ccc(O)c(OC3OC(COC4OCC(O)(CO)C4O)C(O)C(O)C3O)c2C1Cc1ccc(O)cc1 (stereo not given),inactive
14,C/C=C1/CC2C(=O)Nc3cc(O)c(OC)cc3C(=O)N2C1 (stereo not given),inactive
15,COC(=O)c1c(CC=C(C)C)c(OC2OC(CO)C(O)C(O)C2O)c2ccccc2c1OC1OC(CO)C(O)C(O)C1O (stereo not given),inactive
16,C[C@@H]1C[C@H]2OC(=O)[C@@]3(C)CCC[C@](C)(C23)[C@@]1(O)CCC1=CC(=O)OC1O (stereo not given in full),inactive
17,C[C@@H]1O[C@@H](O[C@H]2[C@H](OC(C#N)c3ccc(O)cc3)O[C@H](CO)[C@@H](O)[C@@H]2O)[C@H](O)[C@H](O)[C@H]1O (stereo not given in full),inactive
18,CC(C)(O)/C=C/C1=CC(=O)[C@@](C)(O)C[C@H]1O,inactive
19,N#CC(CCCN1CCN(/N=C/c2cccnc2)CC1)(c1ccccc1)c1ccccc1,inactive
20,CC1CC=C2C1CC1(O)C(=O)CC2(C)C1(C)CO (stereo not given),inactive
